# Source: PubChem BioAssay (EPA / NIEHS)
# Active and inactive are the calls of the source. The calls were made as follows: active = hit-call score of the fitted dose curve at least 0.9, where 1 is the maximum; inactive = score below 0.9.
# Assay: APR_HepG2_StressKinase_1hr: Apredica 1-hour HepG2 Assay for Stress Kinase (AID 2282906)
# Details: HepG2 stress kinase (phospho-c-Jun) imaging, actives raise or lower the signal
# Description: APR_HepG2_1hr is a cell-based, multiplexed-readout assay that uses HepG2, a human liver cell line, with measurements taken at 1 hour after chemical dosing in a 384-well plate.APR_HepG2_StressKinase_1hr is one of 10 assay component(s) measured or calculated from the APR_HepG2_1hr assay. It is designed to make measurements of enzyme activity, a form of enzyme reporter, as detected with fluorescence intensity signals by HCS Fluorescent Imaging technology.Data from the assay component APR_HepG2_StressKinase_1hr was analyzed into 1 assay endpoint. This assay endpoint, APR_HepG2_StressKinase_1hr, was analyzed with bidirectional fitting relative to DMSO as the negative control and baseline of activity. Using a type of enzyme reporter, measures of protein for gain or loss-of-signal activity can be used to understand the signaling at the pathway-level as they relate to the gene . Furthermore, this assay endpoint can be referred to as a primary readout, because this assay has produced multiple assay endpoints where this one serves a signaling function. To generalize the intended target to other relatable targets, this assay endpoint is annotated to the cell cycle intended target family, where the subfamily is stress response.
# Cells were treated with dimethyl sulfoxide (DMSO) as a solvent control at a final concentration of 0.5% v/v or with compounds in DMSO with a resulting final DMSO concentration of 0.5% v/v. Compound treatment was done at concentrations of 0.39, 0.78, 1.56, 3.12, 6.24, 12.5, 25, 50, 100, and 200 uM in duplicate on each plate. Cells were treated with compounds for 1, 24, or 72 hr. Carbonyl […] m-chloro-phenylhydrazone (CCCP) and taxol were used as positive controls for mitochondrial function and cytoskeletal stability, respectively; DMSO served as the negative control for this experiment. Cells were fixed by the direct addition of 50 uL formaldehyde in Hank's Balanced Salt Solution (HBSS) to a final concentration of 3.7%. After incubation in the fixation medium for 30 min at room temperature (293-298 K), cells were rinsed twice with HBSS and treated with cell permeabilization buffer (16 uL of 0.5% Triton X-100) for 10 min at room temperature (293-298 K) before labeling. For mitochondrial membrane potential and mitochondrial measurements, pre-fixed cells were incubated with 50 uL of MitoTracker Red CMXRos (Invitrogen) at a concentration of 250 nM for 30 min before fixation. In the remaining cases, post-fixed cells were labeled by incubation with a multiplexed mixture of primary antibodies in HBSS for 60 min at room temperature (293-298 K) to detect immunoreactivity of c-Jun (1:500), phospho-histone H3 (1:100), phospho-histone H2A.x (1:200), p53 (1:400), alpha-tubulin (1:200) and Hoechst 33342 (2 ug/mL). Cells were labeled for multiplexed imaging on two separate plates: a) Hoechst 33342, MitoTracker Red, phospho-histone H3, and alpha-tubulin, and b) Hoechst 33342, phospho-histone H2A.x, and c-Jun. A final rinse with HBSS (50 uL) was performed before analysis. The primary and secondary antibodies for the proteins were phospho-histone H3 (rabbit anti-phospho-histone H3 and FITC-donkey anti-rabbit IgG), phospho-histone H2A.x (mouse anti-phospho-histone H2A.x and FITC-donkey anti-mouse IgG), c-Jun (rabbit anti-phospho-c-Jun and Cy3-donkey anti-rabbit IgG), p53 (sheep anti-p53 and Cy5-donkey anti-sheep IgG), alpha-tubulin (mouse anti-alpha-tubulin and Cy5-donkey anti-mouse IgG). These antibodies are available as the CellCiphr HepG2 assay kit (Millipore).Digital images of each well were captured using a Cellomics ArrayScan VTI (Thermo Scientific Cellomics) (0.8 NA objective, 0.63x optical coupler, and XF-93 filter set) at 20x magnification. The images were acquired using the autofocus feature of the ArrayScan instrument, which entails the following steps. First, the camera focuses on channel 1 (Hoechst 33342), where nuclei are identified. Second, a Z offset of 1 um is used for capturing mitochondria (MitoTracker Red). […]
Structure (SMILES),outcome,AC50
S=C([S-])NCCNC(=S)[S-].[Mn+2],inactive,–
O=C(Nc1ccc([N+](=O)[O-])cc1Cl)c1cc(Cl)ccc1O,–,0.364 µM (active)
C#CCOC(=O)[C@@H](C)Oc1ccc(Oc2ncc(Cl)cc2F)cc1,inactive,–
Cc1nn(C)c(Oc2ccccc2)c1C=NOCc1ccc(C(=O)OC(C)(C)C)cc1,inactive,–
CCCCC(CC)COC(=O)c1ccccc1C(=O)O (stereo not given),inactive,–
CCC(C)OC(=O)N1CCCCC1CCO (stereo not given),inactive,–
CCN(CC)C(=O)c1cccc(C)c1,inactive,–
COC(=O)c1ccccc1C(=O)O,inactive,–
CC(C)(c1ccc(O)cc1)c1ccc(O)cc1,inactive,–
CCCCCCC(C)OC(=O)COc1nc(F)c(Cl)c(N)c1Cl (stereo not given),inactive,–
OB(O)O,inactive,–
CCCN(CCC)C(=O)SCC,inactive,–
CCC(O)=C1C(=O)CC(C(=O)O)CC1=O (stereo not given),inactive,–
C=CCOC(Cn1ccnc1)c1ccc(Cl)cc1Cl (stereo not given),inactive,–
CCCCCOC(=O)COc1cc(N2C(=O)C3=C(CCCC3)C2=O)c(F)cc1Cl,–,87.4 µM (active)
CCOC(=O)NCCOc1ccc(Oc2ccccc2)cc1,inactive,–
c1ccc2[nH]c(-c3cscn3)nc2c1,inactive,–
COc1c(Cl)ccc(Cl)c1C(=O)O,inactive,–
COC(=O)CSc1cc(N=c2sc(=O)n3n2CCCC3)c(F)cc1Cl,inactive,–
COC(=O)c1cccc(C)c1S(=O)(=O)NC(=O)Nc1nc(OCC(F)(F)F)nc(N(C)C)n1,inactive,–

Structure (SMILES),outcome,AC50
CCOC(=O)C(C)Oc1ccc(Oc2cnc3cc(Cl)ccc3n2)cc1 (stereo not given),inactive,–
CCCCOC(=O)C(C)Oc1ccc(Oc2ccc(C(F)(F)F)cn2)cc1 (stereo not given),inactive,–
CCOC(=O)C(C)Oc1ccc(Oc2nc3ccc(Cl)cc3o2)cc1 (stereo not given),inactive,–
CC(C)(C)[C@@H](O)[C@@H](Cc1ccc(Cl)cc1)n1cncn1,inactive,–
S=C(S)NCCNC(=S)S.[Mn+2].[S-]C([S-])=NCCN=C([S-])[S-].[Zn+2],inactive,–
CC1(C)C(C=C(Cl)Cl)C1C(=O)OCc1cccc(Oc2ccccc2)c1 (stereo not given),inactive,–
c1ccc(Nc2ccccc2)cc1,inactive,–
CCN(Cc1c(F)cccc1Cl)c1c([N+](=O)[O-])cc(C(F)(F)F)cc1[N+](=O)[O-],inactive,–
CCSC(=O)N(CC(C)C)CC(C)C,inactive,–
CCOC(=O)[C@H](C)Oc1ccc(Oc2nc3ccc(Cl)cc3o2)cc1,inactive,–
O=C(O)C1(C(=O)Nc2ccc(Cl)cc2Cl)CC1,inactive,–
CN(C)C(=O)Nc1ccc(Cl)c(Cl)c1,inactive,–
CCCCC(CC)CN1C(=O)C2C3C=CC(C3)C2C1=O (stereo not given),inactive,–
CCCCOC(=O)[C@@H](C)Oc1ccc(Oc2ccc(C(F)(F)F)cn2)cc1,inactive,–
COC(=O)c1ccc(I)cc1S(=O)(=O)NC(=O)Nc1nc(C)nc(OC)n1,inactive,–
Oc1ccc(C(c2ccc(O)cc2)C(Cl)(Cl)Cl)cc1,–,94.2 µM (active)
COCCO,inactive,–
COC(=O)c1ccc(CNS(C)(=O)=O)cc1S(=O)(=O)NC(=O)Nc1nc(OC)cc(OC)n1,inactive,–
CCCOC(=O)NCCCN(C)C,inactive,–
CCCOC(=O)c1ccc(C(=O)OCCC)nc1,inactive,–
